Measurements as given in the supplement of paper PMC10849652.
Of roughly 8,800 targets only a part is listed; those with a hit were picked by preference. About 0.5% of all pairs of compound and target were hits. A number with no mark means an inactive call.

Experiments:
Assay in all cases: log2 fold change, soluble protein after heating vs DMSO (PISA); higher = thermal stabilisation; K562 lysate, 10 uM; active = over 0.2 and 3.5 SD of the protein, either way, in both replicates (recomputed)
vemurafenib = compound: CCCS(=O)(=O)Nc1ccc(F)c(C(=O)c2c[nH]c3ncc(-c4ccc(Cl)cc4)cc23)c1F [vemurafenib]
How it was run: (§1)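 Following dounce homogenisation of K562 pellets in PBS pH 7.4 with 1 mM MgCl2, crude extract at 1 mg/mL protein was incubated for 30 min with 10 μM compound. Aliquots were then heated for 3 min over 48°C-58°C and pooled, NP-40 was added to 0.5% at 4°C, and soluble protein was recovered as the supernatant at 21,000xg for 90 min. Channel-sum-equalised TMTpro 16plex LC-MS/MS quantified this protein. Each value, from duplicates, is a log-two fold change in thermal stability relative to solvent controls.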

[1] = compound: CCCS(=O)(=O)Nc1ccc(F)c(C(=O)c2c[nH]c3ncc(Cl)cc23)c1F
How it was run: as §1

barasertib = compound: CCN(CCCOc1ccc2c(Nc3cc(CC(=O)Nc4cccc(F)c4)[nH]n3)ncnc2c1)CCOP(=O)(O)O [barasertib]
How it was run: as §1

[2] = compound: CC[C@@H]1C(=O)N(C)c2cnc(Nc3ccc(C(=O)NC4CCN(C)CC4)cc3OC)nc2N1C1CCCC1
How it was run: as §1

volasertib = compound: CC[C@@H]1C(=O)N(C)c2cnc(Nc3ccc(C(=O)N[C@H]4CC[C@H](N5CCN(CC6CC6)CC5)CC4)cc3OC)nc2N1C(C)C [volasertib]
How it was run: as §1

[3] = compound: CCn1c(C(=O)N(C2CC2)C2CC2)cc2c3c(ncn3C)c(Nc3cc(C)n(C)n3)nc21
How it was run: as §1

[4] = compound: CCn1cc(-c2ccnc3[nH]c(-c4cccc(CN(C)C)c4)cc23)c(-c2ccc(NC(=O)N(C)C)cc2)n1
How it was run: as §1

[5] = compound: CN1CCC(CNc2ccc3ncc(-c4cccc(OC(F)(F)F)c4)n3n2)CC1
How it was run: as §1

saracatinib = compound: CN1CCN(CCOc2cc(OC3CCOCC3)c3c(Nc4c(Cl)ccc5c4OCO5)ncnc3c2)CC1 [saracatinib]
How it was run: as §1

sotrastaurin = compound: CN1CCN(c2nc(C3=C(c4c[nH]c5ccccc45)C(=O)NC3=O)c3ccccc3n2)CC1 [sotrastaurin]
How it was run: as §1

alvocidib = compound: CN1CC[C@H](c2c(O)cc(O)c3c(=O)cc(-c4ccccc4Cl)oc23)[C@H](O)C1 [alvocidib]
How it was run: as §1

Tubastatin A = compound: CN1CCc2c(c3ccccc3n2Cc2ccc(C(=O)NO)cc2)C1 [Tubastatin A]
How it was run: as §1

[6] = compound: CNC(=O)C1=CC=CC=C1NC2=NC(=NC=C2Cl)NC3=C(C=C(C=C3)N4CCOCC4)OC
How it was run: as §1

defactinib = compound: CNC(=O)c1ccc(Nc2ncc(C(F)(F)F)c(NCc3nccnc3N(C)S(C)(=O)=O)n2)cc1 [defactinib]
How it was run: as §1

[7] = compound: CNc1nc(-c2ccc3c(N)n[nH]c3c2)cc(N2C[C@@H](C(=O)NC3CCCCC3)CC[C@H]2C)n1
How it was run: as §1

encorafenib = compound: COC(=O)N[C@@H](C)CNc1nccc(-c2cn(C(C)C)nc2-c2cc(Cl)cc(NS(C)(=O)=O)c2F)n1 [encorafenib]
How it was run: as §1

[8] = compound: COC(=O)[C@H](CCSC)NC(=O)C1=C(C=C(C=C1)NC[C@H](CS)N)C2=CC=CC=C2
How it was run: as §1

alisertib = compound: COc1cc(Nc2ncc3c(n2)-c2ccc(Cl)cc2C(c2c(F)cccc2OC)=NC3)ccc1C(=O)O [alisertib]
How it was run: as §1

[9] = compound: COc1cc2nc(-c3cc(F)ccc3O)nc(N[C@@H]3CNC[C@H]3C(C)(C)O)c2cc1OC
How it was run: as §1

gefitinib = compound: COc1cc2ncnc(Nc3ccc(F)c(Cl)c3)c2cc1OCCCN1CCOCC1 [gefitinib]
How it was run: as §1

Sequence of UniProt Q9BZV1 (Q9BZV1 whole entry, looked up): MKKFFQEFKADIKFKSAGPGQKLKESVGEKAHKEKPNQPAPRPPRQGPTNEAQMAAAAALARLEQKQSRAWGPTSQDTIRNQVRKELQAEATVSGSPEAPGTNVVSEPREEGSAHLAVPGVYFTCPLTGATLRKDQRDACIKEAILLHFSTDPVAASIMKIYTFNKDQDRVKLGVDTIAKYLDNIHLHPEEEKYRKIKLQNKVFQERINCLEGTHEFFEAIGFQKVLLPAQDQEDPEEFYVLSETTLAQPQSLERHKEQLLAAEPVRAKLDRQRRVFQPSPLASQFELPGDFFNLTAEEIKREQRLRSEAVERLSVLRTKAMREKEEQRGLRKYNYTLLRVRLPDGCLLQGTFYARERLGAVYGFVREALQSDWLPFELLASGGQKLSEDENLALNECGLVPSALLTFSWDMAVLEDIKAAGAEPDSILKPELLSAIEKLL
Sequence of UniProt Q9NNW7 (Q9NNW7 whole entry, looked up): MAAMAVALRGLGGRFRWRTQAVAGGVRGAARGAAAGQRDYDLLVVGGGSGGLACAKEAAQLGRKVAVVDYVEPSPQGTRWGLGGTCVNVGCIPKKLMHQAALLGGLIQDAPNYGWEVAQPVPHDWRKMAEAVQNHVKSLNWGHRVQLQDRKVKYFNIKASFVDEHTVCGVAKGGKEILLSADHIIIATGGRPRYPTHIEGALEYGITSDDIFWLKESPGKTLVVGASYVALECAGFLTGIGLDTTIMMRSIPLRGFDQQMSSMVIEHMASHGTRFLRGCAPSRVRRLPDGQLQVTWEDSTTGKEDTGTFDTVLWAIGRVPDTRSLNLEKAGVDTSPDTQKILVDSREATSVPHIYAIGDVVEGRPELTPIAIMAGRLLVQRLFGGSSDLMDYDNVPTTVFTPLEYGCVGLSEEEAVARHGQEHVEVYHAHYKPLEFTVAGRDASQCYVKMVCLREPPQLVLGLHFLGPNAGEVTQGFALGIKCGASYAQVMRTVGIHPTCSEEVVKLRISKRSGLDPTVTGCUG
Sequence of UniProt Q5TAX3 (Q5TAX3 whole entry, looked up): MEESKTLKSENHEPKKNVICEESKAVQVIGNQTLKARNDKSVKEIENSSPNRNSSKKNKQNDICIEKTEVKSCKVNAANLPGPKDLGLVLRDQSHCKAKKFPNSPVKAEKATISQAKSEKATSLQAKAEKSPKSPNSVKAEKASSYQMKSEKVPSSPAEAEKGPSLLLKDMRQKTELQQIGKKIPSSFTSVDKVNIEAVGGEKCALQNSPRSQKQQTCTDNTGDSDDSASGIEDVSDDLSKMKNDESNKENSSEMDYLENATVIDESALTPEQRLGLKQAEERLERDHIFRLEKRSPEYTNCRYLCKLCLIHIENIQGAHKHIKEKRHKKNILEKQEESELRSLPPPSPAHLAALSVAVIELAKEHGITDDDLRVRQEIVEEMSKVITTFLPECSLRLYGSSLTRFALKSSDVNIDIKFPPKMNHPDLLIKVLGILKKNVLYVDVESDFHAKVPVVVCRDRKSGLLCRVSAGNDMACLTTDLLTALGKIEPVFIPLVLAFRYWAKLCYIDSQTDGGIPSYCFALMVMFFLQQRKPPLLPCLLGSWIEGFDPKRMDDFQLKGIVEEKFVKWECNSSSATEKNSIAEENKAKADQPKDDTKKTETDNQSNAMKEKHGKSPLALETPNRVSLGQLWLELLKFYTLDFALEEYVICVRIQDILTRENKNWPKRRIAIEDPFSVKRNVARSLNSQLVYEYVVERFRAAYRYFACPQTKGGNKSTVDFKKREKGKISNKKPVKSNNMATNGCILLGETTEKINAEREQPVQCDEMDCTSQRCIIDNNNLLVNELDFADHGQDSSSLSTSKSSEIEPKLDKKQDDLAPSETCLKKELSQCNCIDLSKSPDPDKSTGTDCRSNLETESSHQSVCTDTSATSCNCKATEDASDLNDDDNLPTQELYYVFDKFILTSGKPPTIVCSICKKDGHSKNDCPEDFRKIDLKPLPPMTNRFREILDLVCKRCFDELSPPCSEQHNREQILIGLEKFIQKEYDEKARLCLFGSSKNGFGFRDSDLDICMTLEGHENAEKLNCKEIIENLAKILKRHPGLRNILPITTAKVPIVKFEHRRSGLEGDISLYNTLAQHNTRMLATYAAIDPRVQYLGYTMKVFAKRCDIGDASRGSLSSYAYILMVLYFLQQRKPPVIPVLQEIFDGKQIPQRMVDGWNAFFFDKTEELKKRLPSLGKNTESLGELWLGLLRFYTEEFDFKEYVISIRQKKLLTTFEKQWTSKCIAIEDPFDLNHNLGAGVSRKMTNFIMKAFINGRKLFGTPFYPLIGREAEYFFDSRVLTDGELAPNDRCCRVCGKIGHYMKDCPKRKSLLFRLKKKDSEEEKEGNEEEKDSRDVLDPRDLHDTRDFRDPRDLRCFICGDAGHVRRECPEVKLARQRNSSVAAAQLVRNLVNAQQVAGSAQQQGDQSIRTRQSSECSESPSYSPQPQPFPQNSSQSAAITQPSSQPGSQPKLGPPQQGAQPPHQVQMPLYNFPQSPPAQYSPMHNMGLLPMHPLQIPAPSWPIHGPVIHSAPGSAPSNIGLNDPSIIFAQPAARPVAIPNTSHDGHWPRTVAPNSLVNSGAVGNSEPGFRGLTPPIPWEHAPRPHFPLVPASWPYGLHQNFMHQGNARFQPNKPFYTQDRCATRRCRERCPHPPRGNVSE
Sequence of UniProt Q7Z3V4 (Q7Z3V4 whole entry, looked up): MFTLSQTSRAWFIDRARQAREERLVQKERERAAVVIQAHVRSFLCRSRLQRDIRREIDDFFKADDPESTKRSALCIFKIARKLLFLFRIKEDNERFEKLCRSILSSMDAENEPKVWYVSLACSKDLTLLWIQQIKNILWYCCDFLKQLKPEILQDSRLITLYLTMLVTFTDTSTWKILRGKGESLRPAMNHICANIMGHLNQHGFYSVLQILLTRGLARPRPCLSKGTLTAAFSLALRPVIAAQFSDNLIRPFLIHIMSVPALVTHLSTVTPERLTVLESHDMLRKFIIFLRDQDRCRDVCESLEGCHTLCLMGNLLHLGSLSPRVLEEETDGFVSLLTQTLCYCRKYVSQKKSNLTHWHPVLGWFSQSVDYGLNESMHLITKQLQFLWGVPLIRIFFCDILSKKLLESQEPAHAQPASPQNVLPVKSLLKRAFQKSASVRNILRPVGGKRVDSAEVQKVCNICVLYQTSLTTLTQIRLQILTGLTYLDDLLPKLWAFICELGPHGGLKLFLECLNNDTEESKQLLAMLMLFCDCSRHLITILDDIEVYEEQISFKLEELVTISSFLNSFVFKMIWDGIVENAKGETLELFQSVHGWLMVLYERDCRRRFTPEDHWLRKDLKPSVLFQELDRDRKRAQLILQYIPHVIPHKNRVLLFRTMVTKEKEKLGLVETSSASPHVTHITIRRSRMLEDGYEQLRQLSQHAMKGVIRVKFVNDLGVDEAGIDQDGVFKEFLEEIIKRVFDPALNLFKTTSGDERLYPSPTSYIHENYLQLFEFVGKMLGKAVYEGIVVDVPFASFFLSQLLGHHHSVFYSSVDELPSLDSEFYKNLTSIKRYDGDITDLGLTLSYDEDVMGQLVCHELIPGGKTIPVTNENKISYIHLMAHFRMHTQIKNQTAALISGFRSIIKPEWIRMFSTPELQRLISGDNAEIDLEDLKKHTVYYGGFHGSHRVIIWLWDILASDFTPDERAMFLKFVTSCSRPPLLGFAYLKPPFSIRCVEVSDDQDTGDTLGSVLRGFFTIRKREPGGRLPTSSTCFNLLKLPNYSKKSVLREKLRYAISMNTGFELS
Sequence of UniProt Q12800 (Q12800 whole entry, looked up): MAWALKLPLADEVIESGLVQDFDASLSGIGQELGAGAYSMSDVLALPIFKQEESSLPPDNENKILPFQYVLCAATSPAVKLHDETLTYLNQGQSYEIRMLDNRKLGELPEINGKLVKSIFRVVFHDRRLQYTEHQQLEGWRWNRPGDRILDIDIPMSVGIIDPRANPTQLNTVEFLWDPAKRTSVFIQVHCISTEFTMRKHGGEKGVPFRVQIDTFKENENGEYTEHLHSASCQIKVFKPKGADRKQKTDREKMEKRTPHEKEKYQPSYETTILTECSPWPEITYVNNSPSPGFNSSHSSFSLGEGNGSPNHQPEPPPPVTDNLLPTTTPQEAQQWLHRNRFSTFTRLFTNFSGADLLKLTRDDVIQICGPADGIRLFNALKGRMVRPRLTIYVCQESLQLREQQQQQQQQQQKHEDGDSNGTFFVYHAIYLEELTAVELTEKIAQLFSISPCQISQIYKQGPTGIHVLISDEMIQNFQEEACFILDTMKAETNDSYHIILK
Sequence of UniProt Q8N511 (Q8N511 whole entry, looked up): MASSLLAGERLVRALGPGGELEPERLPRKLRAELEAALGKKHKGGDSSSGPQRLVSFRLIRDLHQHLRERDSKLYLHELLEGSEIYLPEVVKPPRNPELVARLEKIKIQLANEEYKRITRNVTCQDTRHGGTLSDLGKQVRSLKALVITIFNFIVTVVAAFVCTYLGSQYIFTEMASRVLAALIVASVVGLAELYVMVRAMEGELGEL
Sequence of UniProt Q14166 (Q14166 whole entry, looked up): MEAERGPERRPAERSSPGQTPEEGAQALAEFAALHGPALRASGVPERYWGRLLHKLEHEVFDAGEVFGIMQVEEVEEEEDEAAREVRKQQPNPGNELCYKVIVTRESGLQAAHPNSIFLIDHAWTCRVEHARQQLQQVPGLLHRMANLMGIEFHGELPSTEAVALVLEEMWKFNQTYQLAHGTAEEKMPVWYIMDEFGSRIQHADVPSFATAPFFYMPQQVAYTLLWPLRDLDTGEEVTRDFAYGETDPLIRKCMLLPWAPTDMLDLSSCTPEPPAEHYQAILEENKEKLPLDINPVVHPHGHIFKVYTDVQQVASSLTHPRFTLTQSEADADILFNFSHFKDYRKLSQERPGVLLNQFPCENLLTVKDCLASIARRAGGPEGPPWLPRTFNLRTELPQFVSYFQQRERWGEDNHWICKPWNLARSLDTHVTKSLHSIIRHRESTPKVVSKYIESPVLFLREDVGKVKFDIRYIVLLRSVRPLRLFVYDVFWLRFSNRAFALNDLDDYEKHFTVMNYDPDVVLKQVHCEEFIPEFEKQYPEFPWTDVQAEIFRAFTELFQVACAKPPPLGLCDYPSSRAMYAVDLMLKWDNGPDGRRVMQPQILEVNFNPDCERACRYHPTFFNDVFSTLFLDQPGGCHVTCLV

Target | log2 fold change (vemurafenib) | log2 fold change [1] | log2 fold change (barasertib) | log2 fold change [2] | log2 fold change (volasertib) | log2 fold change [3] | log2 fold change [4] | log2 fold change [5] | log2 fold change (saracatinib) | log2 fold change (sotrastaurin) | log2 fold change (alvocidib) | log2 fold change (Tubastatin A) | log2 fold change [6] | log2 fold change (defactinib) | log2 fold change [7] | log2 fold change (encorafenib) | log2 fold change [8] | log2 fold change (alisertib) | log2 fold change [9] | log2 fold change (gefitinib)
UBE3B (UniProt Q7Z3V4) | 0.102 | -0.052 | 0.175 | 0.016 | -0.044 | 0.029 | -0.099 | -0.132 | -0.069 | 0.055 | -0.07 | -0.134 | 0.136 | 0.028 | 0.008 | 0.102 | -0.047 | 0 | 0.006 | 0.044
TUT4 (UniProt Q5TAX3) | 0.091 | -0.007 | 0.024 | -0.021 | -0.06 | 0.031 | -0.085 | 0.083 | -0.01 | 0.035 | -0.022 | -0.1 | -0.001 | 0.002 | 0.039 | 0.059 | 0.125 | 0.01 | -0.014 | -0.007
TNIK isoform 4 (UniProt Q9UKE5) | 0.002 | -0.015 | -0.034 | 0.025 | 0 | 0.011 | 0.071 | 0.099 | 0.071 | 0.056 | -0.015 | -0.071 | 0.085 | 0.148 | -0.04 | -0.026 | -0.097 | -0.026 | 0.247 | -0.005
UBL4A (UniProt P11441) | -0.032 | -0.001 | 0.089 | -0.081 | -0.02 | 0.121 | 0.33 (active) | -0.094 | 0.028 | 0 | 0.016 | -0.039 | -0.015 | 0.006 | -0.008 | 0.046 | -0.043 | 0.018 | -0.059 | -0.033
TPM4 (UniProt P67936) | -0.025 | 0.009 | 0.047 | 0.125 | 0.055 | 0.018 | 0.037 | -0.007 | 0.002 | 0.013 | -0.016 | 0.074 | -0.021 | 0.019 | 0.022 | 0.028 | -0.028 | -0.105 | 0.012 | 0.033
TELO2 (UniProt Q9Y4R8) | 0.063 | 0 | 0.088 | -0.073 | -0.071 | 0.048 | -0.017 | -0.043 | 0 | 0.037 | -0.01 | -0.164 | 0.035 | -0.008 | -0.036 | 0.003 | 0.139 | 0.008 | -0.009 | 0.011
TSPAN13 (UniProt O95857) | -0.032 | -0.03 | -0.033 | 0.177 | 0.032 | 0.046 | 0.114 | 0.059 | 0.134 | -0.154 | -0.26 | 0.046 | -0.042 | 0.017 | 0.299 | -0.007 | 0.049 | 0.003 | 0.043 | -0.003
TXNRD2 (UniProt Q9NNW7) | -0.004 | 0.036 | -0.047 | 0.023 | -0.005 | -0.008 | -0.031 | 0.082 | 0 | -0.021 | -0.006 | 0.021 | 0.018 | 0.015 | 0.007 | 0.039 | -0.034 | 0 | 0.008 | -0.064
TYMS (UniProt P04818) | -0.009 | 0.006 | 0.022 | -0.053 | -0.041 | -0.004 | -0.035 | -0.064 | 0 | 0.008 | 0.015 | -0.023 | 0.017 | 0.002 | -0.018 | 0.013 | -0.006 | 0.021 | 0.006 | -0.024
TIMELESS (UniProt Q9UNS1) | 0.035 | 0.031 | 0.039 | -0.058 | 0.043 | 0.013 | -0.094 | -0.07 | 0.035 | 0 | -0.017 | -0.149 | 0.031 | 0 | -0.039 | 0.039 | 0.105 | -0.011 | 0.049 | 0.017
UBXN6 (UniProt Q9BZV1) | 0.046 | -0.192 | -0.007 | -0.025 | -0.075 | -0.001 | 0.008 | -0.015 | -0.03 | 0.025 | 0.014 | -0.087 | 0.03 | -0.019 | 0.055 | 0.042 | 0.104 | 0.017 | 0.006 | 0.006
TTLL12 (UniProt Q14166) | 0.016 | 0.007 | -0.001 | -0.07 | -0.07 | 0.019 | -0.033 | 0.009 | 0.004 | 0.022 | 0.039 | -0.212 | -0.003 | 0.018 | -0.03 | -0.009 | 0.032 | 0 | 0.003 | 0.039
TTC12 isoform 2 (UniProt Q9H892) | 0.025 | 0.061 | 0.053 | -0.049 | 0.063 | -0.121 | -0.208 | 0.079 | 0.038 | -0.055 | -0.024 | -0.279 | -0.06 | -0.05 | -0.041 | -0.052 | -0.03 | -0.145 | -0.043 | 0.137
TMEM199 (UniProt Q8N511) | 0 | 0.026 | 0.009 | 0.023 | 0 | -0.003 | -0.06 | 0.054 | 0.048 | 0.035 | -0.032 | 0.097 | -0.035 | -0.023 | -0.001 | -0.011 | -0.093 | 0 | -0.007 | 0.001
TFCP2 (UniProt Q12800) | 0.023 | 0.049 | 0.007 | -0.064 | -0.064 | 0.045 | -0.042 | -0.083 | 0.022 | -0.006 | 0.015 | -0.215 | 0.169 | 0.003 | 0.009 | 0.093 | 0.044 | 0.019 | -0.049 | -0.033
TRAF2 isoform 2 (UniProt Q12933) | -0.004 | 0.012 | 0 | 0.072 | -0.006 | 0.013 | -0.034 | -0.032 | -0.011 | -0.029 | -0.006 | -0.006 | 0.025 | -0.013 | 0.01 | 0.004 | -0.198 | 0.003 | -0.007 | -0.04
